Where “and” joins values, the source holds several entries; their conditions need not be identical. Identical values can stand only once. Records with an inconclusive call do not appear. Calls of active or inactive are those of the source. Unless noted, the call rests on the fitted dose curve; in most records, active means well fitted curve in the direction sought with a large enough effect; inconclusive means small, poorly fitted or top-dose-only effect, or another doubt; inactive means no such curve, though single readings can be large; an effect the other way counts as inactive or inconclusive.
Columns and labels:
[1] = Cell Viability - MRC5 (AID 434; calls by dose curve;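 further: potency means the concentration at half of the fitted maximal effect; cells exposed to compound for 40 hours at 37 °C; potency reflects cytotoxicity seen as loss of intracellular ATP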); details: MRC5 lung fibroblast viability, qHTS
Procedure, shortened: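 AC50 values come from Hill-equation fits of intracellular ATP loss, measured by CellTiter-Glo luminescence. Normal lung fibroblasts (MRC5) had 40 hr compound treatment at 37 C, normalized between DMSO and 100 uM tamoxifen.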

[2] = Cell Viability - HUV-EC-C (AID 542); details: HUV-EC-C endothelial cell viability, qHTS; series mostly up to 92.2 µM;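 further: cells exposed to compound for 40 hours; on the % scale 0 is the no-effect control and ±100 the full control effect; nearly all actives have a fitted effect of over 35% in size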
Procedure, shortened: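 CellTiter-Glo luminescence measured ATP loss in HUV-EC-C cells (1000/well) after 40 hr compound exposure at 37 °C, in complete culture medium. Concentration-response data were Hill-fitted to give AC50.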

[3] = Cellular Toxicity (caspase-3) HepG2 (AID 654); details: HepG2 caspase-3 activation, luminescence; series mostly up to 92.2 µM;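 further: cells exposed to compound for 16 hours before reading; 0% = DMSO alone and 100% = caspase signal from 100 µM tamoxifen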
Procedure, shortened: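 Caspase 3/7 activation is measured as a luminescence increase (aminoluciferin substrate) after 16 h compound exposure of human hepatocarcinoma HepG2 cells. AC50 values are Hill fits, scaled between DMSO baseline and 100 uM tamoxifen stimulation.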

[4] = Cellular Toxicity (caspase-3) HUV-EC-C (AID 656); details: HUV-EC-C cells, caspase-3 activation (apoptosis); series mostly up to 92.2 µM
Procedure, shortened: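 HUV-EC-C cells (1000/well) in complete medium, compound-treated 16 h at 37 °C; caspase-3/7 activity read by Caspase-Glo 3/7 luminescence. Normalized to DMSO (basal) and 100 uM tamoxifen (100%); AC50 from Hill-equation concentration-response fits.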

[5] = Cellular Toxicity (caspase-3) SHSY5Y (AID 657); details: SH-SY5Y caspase-3 activation; series mostly up to 91.7 µM
Procedure, shortened: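 SH-SY5Y human neuroblastoma cells, 1500/well, exposed to compound for 16 hours at 37 °C in complete medium. Caspase-3/7 activity read by Caspase-Glo luminescence after 1 hr at room temperature, normalized to DMSO and 10 uM staurosporine; AC50 from Hill fit.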

[6] = Cellular Toxicity (caspase-3) MRC-5 (AID 659); details: MRC-5 cells, luminescence, normalized: DMSO 0%, 10 µM staurosporine 100%; series mostly up to 91.7 µM
Procedure, shortened: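 Luminescent Caspase-Glo 3/7 read-out (1 h, room temperature) after a 16 h, 37 °C compound exposure of MRC-5 lung fibroblasts at 1500 cells/well. Concentration-response AC50 from Hill equation; 0% DMSO, 100% 10 uM staurosporine.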

[7] = Cellular Toxicity (caspase-3) Mesangial (AID 660); details: mesangial cells, normalized: DMSO 0%, 100 µM tamoxifen 100%; series mostly up to 91.7 µM;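 further: cells exposed to compound for 16 h before the caspase read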
Procedure, shortened: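 Caspase 3/7 activation measured by Caspase-Glo 3/7 luminescence (20 min, room temperature) following 16 h exposure of mesangial cells (1000/well); AC50 from Hill-equation fit, normalized to DMSO and 100 uM tamoxifen.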

[8] = Cellular Toxicity (caspase-3) SK-N-SH (AID 661); details: SK-N-SH caspase-3 activation, qHTS, DMSO as zero, staurosporine as full; series mostly up to 91.7 µM
Procedure, shortened: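 Caspase 3/7 activation was read by luminogenic substrate cleavage after 16 hour treatment of SK-N-SH cells. Signal was scaled between DMSO and 10 uM staurosporine, and concentration-response data were fitted with the Hill equation for AC50.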

[9] = Cellular Toxicity (caspase-3) H-4-II-E (AID 663); details: H-4-II-E rat hepatoma; Potency: caspase-3 activation; series mostly up to 92.2 µM;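 further: cells exposed to compound for 16 hr before readout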
Procedure, shortened: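 Caspase 3/7 activation measured by luminescent aminoluciferin substrate cleavage after 16 hr compound treatment of H-4-II-E cells in complete medium. Increase normalized between DMSO (basal) and 100 uM tamoxifen (100%); Hill-equation AC50 from concentration-response.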

[10] = Cellular Toxicity (caspase-3) N2a (AID 665); details: N2a cells, luminescence, normalized: DMSO 0%, 10 µM staurosporine 100%; series mostly up to 92.2 µM;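 further: compound exposure lasted 16 h at 37 °C before readout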
Procedure, shortened: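 Caspase-3/7 activation measured as luminescence from Caspase-Glo reagent (1 h, room temperature) after 16 h compound exposure of mouse N2a cells. AC50 values from Hill-equation concentration-response, scaled between DMSO and 10 uM staurosporine.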

[11] = Cellular Toxicity (caspase-3) NIH 3T3 (AID 666); details: NIH 3T3 caspase-3 activation, apoptosis/toxicity, 0% DMSO, 100% is 100 µM tamoxifen; series mostly up to 92.2 µM;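 further: 0% = DMSO basal and 100% = 100 µM tamoxifen stimulation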
Procedure, shortened: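 Caspase-Glo 3/7 luminescence reported caspase activation in 1000 NIH 3T3 cells/well after 16 h compound exposure at 37 C. DMSO set basal and 100 uM tamoxifen set 100% stimulation; concentration-response modeled with the Hill equation for AC50.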

[12] = Cellular Toxicity (caspase-3) Renal Proximal Tubule (AID 667); details: renal proximal tubule cells, primary cells freshly taken from rat; Potency: caspase-3 activation; series mostly up to 91.7 µM;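 further: cells exposed to compound for 16 hours at 37 °C before detection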
Procedure, shortened: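 Freshly isolated primary rat kidney proximal tubule cells, 1000/well, treated 16 hr at 37 °C, then Caspase-Glo 3/7 luminescence after 1 hr. Normalized to DMSO and 10 uM staurosporine; AC50 from Hill fit.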

[13] = MultiTox-Fluor Cytotoxicity Assay - LYMP1-001 - Dead Cells (AID 946); details: LYMP1-001 lymphoblastoid cells, dead-cell protease fluorescence; series mostly up to 92.2 µM
Procedure, shortened: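 Seed 2500 LYMP1-001 cells/well, incubate 5 hr at 37 C; add compound, 16 hr at 37 C; add MultiTox-Fluor reagent, 60 min RT; read dead-cell fluorescence Ex/Em=485/520. Normalize to DMSO and 15 uM tetraoctylammonium bromide.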

[14] = MultiTox-Fluor Cytotoxicity Assay - LYMP1-003 - Dead Cells (AID 961); details: LYMP1-003 lymphoblastoid cells, dead-cell protease fluorescence; series mostly up to 92.2 µM; further: nearly all actives have a fitted effect of over 70% in size
Procedure, shortened: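 LYMP1-003 lymphoblastoid, 2500 cells/well, 5 hr settle then 16 hr cpd at 37 C; MultiTox-Fluor reagent 60 min RT; Ex/Em 485/520 dead-cell signal; norm. DMSO = 0%, 15 uM tetraoctylammonium bromide = 100%; Hill AC50.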

[15] = MultiTox-Fluor Cytotoxicity Assay - LYMP1-003 - Live Cells (AID 962); details: LYMP1-003 lymphoblastoid cells, MultiTox-Fluor live-cell protease fluorescence; series mostly up to 92.2 µM;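 further: 0% = DMSO only and full loss = 92 µM tetraoctylammonium bromide; cytotoxic hits lower the live-cell protease signal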
Procedure, shortened: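 Live-cell protease activity (GF-AFC substrate, 405/510 nm, 60 min at room temperature) after 16 h, 37 C compound exposure of human lymphoblastoid LYMP1-003 cells; concentration-response fitted to the Hill equation for AC50.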

[16] = Cell Viability - LYMP1-003 - Assay at 24 hr (AID 963); details: LYMP1-003 lymphoblastoid cell viability; series mostly up to 92.2 µM;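 further: plate controls were DMSO only for no effect and tetraoctylammonium bromide positive control for full effect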
Procedure, shortened: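 Concentration-response qHTS: ATP loss measured by CellTiter-Glo luminescence after 24 h compound exposure at 37 C. Cells were LYMP1-003 human lymphoblastoid, 2500 per well. AC50 derived via standard Hill equation modeling.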

[17] = qHTS Assay for Identification of Small Molecule Inducers of Hypoxia Response (AID 2120; active means well fitted curve in the direction sought with a large enough effect in the signal ratio, with a control signal flat, not every such curve was filed as active; the % refers to the signal ratio; further: 0% is about no effect); details: hypoxia response reporter cells, beta-lactamase ratio readout; series mostly up to 104 µM
Procedure, shortened: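 Reporter induction read as the CCF4 blue/green (460nm/530nm) emission ratio after 2.5 h dye loading at room temperature. ME-180 HRE-beta-lactamase cells received titrated compounds for 17 h at 37 degrees Celsius; AC50 values derived.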

[18] = molecular target: Peroxisome proliferator-activated receptor alpha (Homo sapiens) (UniProt Q07869); assay: qHTS assay for small molecule agonists of the peroxisome proliferator-activated receptor alpha (PPARalpha) signaling pathway (AID 651778); details: PathHunter PPARalpha complementation, chemiluminescence, 6 h; max response: hits give high values; further: % of control where 0% means no effect
Procedure, shortened: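 Chemiluminescence from complemented enzyme reported PPARalpha activation in cells after 6 hr of compound treatment at 37 C. The detection reagent was incubated for 60 min at room temperature, and compounds were scored as agonists.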

[19] = qHTS assay for small molecule agonists of the antioxidant response element (ARE) signaling pathway measured by Nrf2-dependant transcriptional activity - cell viability counter screen (AID 720653; active means well fitted curve in the direction sought with a large enough effect in the repeat runs; an effect the other way counts as inactive or inconclusive; further: on the % scale 0 is the no-effect control and ±100 the full control effect); details: ARE-bla HepG2 viability, CellTiter-Glo ATP luminescence, 16 h; max response: hits give low values
Procedure, shortened: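 Cytotoxicity counter screen: intracellular ATP quantified by CellTiter-Glo luminescence in the same ARE-bla HepG2 plates, after 16 h compound exposure and a 2 h beta-lactamase substrate step.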

[20] = qHTS assay for cell viability of the p53RE-bla HCT-116 cell line (AID 743292); details: p53RE-bla HCT-116 viability, ATP luminescence, 16 h; series mostly up to 95 µM; further: on the % scale 0 is the no-effect control and ±100 the full control effect; nearly all actives have a fitted effect of over 55% in size
Procedure, shortened: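 ATP-based luminescence, 16 h compound exposure at 37 C, p53RE-bla HCT-116 cells at 4,000/well.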

Sequence of Peroxisome proliferator-activated receptor alpha (Homo sapiens) (Q07869 whole entry, looked up): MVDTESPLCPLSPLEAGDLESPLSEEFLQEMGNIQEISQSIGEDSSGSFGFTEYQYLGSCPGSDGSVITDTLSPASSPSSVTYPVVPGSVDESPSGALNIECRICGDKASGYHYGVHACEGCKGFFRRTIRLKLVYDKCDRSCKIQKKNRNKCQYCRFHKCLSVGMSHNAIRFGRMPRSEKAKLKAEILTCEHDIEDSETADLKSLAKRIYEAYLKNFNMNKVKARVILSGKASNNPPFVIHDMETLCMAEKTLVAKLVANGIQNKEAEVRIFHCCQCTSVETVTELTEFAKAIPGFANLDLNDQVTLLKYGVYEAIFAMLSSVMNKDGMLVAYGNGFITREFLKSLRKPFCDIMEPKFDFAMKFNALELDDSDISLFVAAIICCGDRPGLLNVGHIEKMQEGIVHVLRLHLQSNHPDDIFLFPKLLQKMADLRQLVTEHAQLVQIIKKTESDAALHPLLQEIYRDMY

O=C(Cl)c1ccc([N+](=O)[O-])cc1
inactive: Potency [1] > 92 µM | Potency [2] | Potency [3] | Potency [4] | Potency [5] | outcome [6] | outcome [7] | outcome [8] | Potency [9] | outcome [10] | outcome [11] | Potency [12] | Potency [13] | Potency [14] | Potency [15] | Potency [16] | Potency [17] | max response [18] -4.65% | max response [19] 1.64% | Potency [20]

CCOC(=O)C1OC1c1ccccc1 (centres undefined)
inactive: Potency [1] > 92 µM | Potency [2] | Potency [3] | Potency [4] | Potency [5] | outcome [6] | outcome [7] | outcome [8] | Potency [9] | outcome [10] | outcome [11] | Potency [12] | Potency [13] | Potency [14] | Potency [15] | Potency [16] | Potency [17] | max response [18] -1.32% | max response [19] 8.37% | Potency [20]

O=C(O)/C=C/c1ccc(/C=C/C(=O)O)cc1
inactive: Potency [1] > 92 µM | Potency [2] | Potency [3] | Potency [4] | Potency [5] | outcome [6] | outcome [7] | outcome [8] | Potency [9] | outcome [10] | Potency [12] | Potency [13] | Potency [14] | Potency [15] | Potency [16] | Potency [17] | max response [18] -4.38% | max response [19] -1.74% | Potency [20]

O=C(OCc1ccccc1)c1ccccc1O
inactive: Potency [1] > 92 µM | Potency [2] | Potency [3] | Potency [4] | Potency [5] | outcome [6] | outcome [7] | outcome [8] | Potency [9] | outcome [10] | outcome [11] | Potency [12] | Potency [13] | Potency [14] | Potency [15] | Potency [16] | Potency [17] | max response [18] -2.61% and -0.719% | max response [19] 4.39% and 10% | Potency [20]

Cc1ccc(S(N)(=O)=O)cc1
inactive: Potency [1] > 92 µM | Potency [2] | Potency [3] | Potency [4] | Potency [5] | outcome [6] | outcome [7] | outcome [8] | Potency [9] | outcome [10] | outcome [11] | Potency [12] | Potency [13] | Potency [14] | Potency [15] | Potency [16] | Potency [17] | max response [18] -6.35% and -0.652% | max response [19] 3.25% and -8.35% | Potency [20]

C=CC(C)(O)CCCC(C)CCCC(C)CCCC(C)C (centres undefined)
inactive: Potency [1] > 92 µM | Potency [2] | Potency [3] | Potency [4] | Potency [5] | outcome [6] | outcome [7] | outcome [8] | Potency [9] | outcome [10] | outcome [11] | Potency [12] | Potency [13] | Potency [14] | Potency [15] | Potency [16] | Potency [17] | max response [18] 2.41% | max response [19] 0.618% | Potency [20]

From PubChem BioAssay (NCATS)
